# Source: PubChem BioAssay (NCI)
# Compounds without any hit were thinned out: in the full panel of roughly 83,000, 20% have a hit.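 Plates (96-well) were seeded with cells, treated with compound at one concentration, and incubated for 48 hours before percent growth was determined.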 Values without a mark were called inactive. Activity calls are given as the source filed them. Rule for the calls: active = growth percent below 10; inactive = the rest.
# Columns and labels:
# Test in all cases: NCI-60 one-dose screen, 48 h (100 = growth as untreated, 0 = no growth, -100 = all killed)
# [1] = system: BT-549 breast; conditions: 10 µM unless noted
# [2] = system: MDA-MB-435 melanoma; conditions: 10 µM unless noted
# [3] = system: SW-620 colon; conditions: 10 µM unless noted
# [4] = system: MCF7 breast; conditions: 10 µM
# [5] = system: HCT-116 colon; conditions: 10 µM unless noted
# [6] = system: HCC-2998 colon; conditions: 10 µM unless noted
# [7] = system: KM12 colon; conditions: 10 µM unless noted
SMILES,growth [1],growth [2],growth [3],growth [4],growth [5],growth [6],growth [7]
Nc1no[n+]([O-])c1-c1nnc2c(n1)-c1ccccc1C2=O,80.8%,18.8%,29.9%,-48.9% (active),1.78% (active),68.1%,73.1%
Cn1c(=O)n(C)c2cc(CNCCNc3ccnc4cc(Cl)ccc34)ccc21,90.8%,38.7%,23.1%,74.2%,28.1%,27.4%,54.5%
COc1ccccc1N1CCN(C(CNS(=O)(=O)c2ccc(Cl)cc2)c2cccnc2)CC1 (stereo not given),84.9%,86.6%,101%,78.3%,82.6%,88%,61.4%
Cc1cc2c(c(C)c1Cl)C(=O)/C(=C/c1cccc([N+](=O)[O-])c1)O2,106%,99.5%,104%,66%,103%,102%,103%
CN(C)CCCNCc1ccc(-c2ccc(F)c(Cl)c2)o1,76.6%,-41.6% (active),-45% (active),-33% (active),12.3%,-90.2% (active),-19.9% (active)
CNCCNc1nc2ccccc2c2c(=O)c3cc(F)ccc3sc12,82.4%,-61.1% (active),-63.3% (active),-44.5% (active),0.271% (active),-41.8% (active),-33.8% (active)
NCCNc1nc2ccccc2c2c(=O)c3cc(F)cc(Cl)c3sc12,84.8%,-95.2% (active),-78.9% (active),-91.6% (active),-89.6% (active),16.2%,-82.6% (active)
O=C(c1nc2ccccc2[nH]1)C1C(c2ccc(F)cc2)C2CC3CCCCC3N2[C@@]12C(=O)Nc1ccc(Cl)cc12 (stereo not given in full),77.4%,42.4%,41%,21.4%,28%,43%,43.9%
Cc1nc2ccccc2c(/C=C/c2ccc(F)cc2)c1C(N)=O,97.4%,107%,105%,69.7%,98.3%,128%,101%
CN1CCN(Cc2ccc(NC(=O)c3[nH]ncc3Nc3cc(OC4CCCC4)ncn3)cc2)CC1,12.5%,41.5%,15.8%,10.7%,4.66% (active),28.7%,21.9%
CC/C=C\C[C@H](O)C/C=C1/C(=O)C=C[C@@H]1C/C=C\CCCC(=O)OCCS(=O)(=O)c1ccccc1,2.95% (active),28.3%,33.2%,18.9%,-23% (active),53.4%,25.6%
O=C(CN1C=NC2C(N3CCOCC3)=NC=NC21)c1cccc2ccccc12 (stereo not given),109%,99.3%,96%,89.3%,102%,120%,102%
COc1ccc(-c2cc(=O)c3c(OC)c4ccoc4c(/C=C/C=O)c3o2)cc1,-22.9% (active),21.5%,19.6%,17.3%,-73% (active),92.3%,80%
O=C(O)CCCN1C(=O)C2C3CCC(C3)C2C1=O (stereo not given),107%,99.7%,112%,109%,108%,106%,103%
CSc1nc2c(c(=O)n1C)N=C1c3ccccc3C(=O)C1C(c1ccccc1)N2 (stereo not given),82.3%,7.03% (active),70.7%,58.7%,71.3%,64.8%,63.5%
CCn1c(SCC(=O)Nc2cc(C(F)(F)F)ccc2Cl)nc2ccccc2c1=O,64.3%,18.1%,49.1%,28.9%,32.2%,11.7%,10.3%
CCOC(=O)c1ccc(N=Cc2sc(=O)[nH]c2O)cc1,101%,103%,100%,92%,107%,101%,103%
Cc1ccc2cc3c(N)c4c(C)ccc(C)c4nc3nc2c1,53.9%,-70.3% (active),11.1%,37.9%,24.5%,62%,69.6%

SMILES,growth [1],growth [2],growth [3],growth [4],growth [5],growth [6],growth [7]
CC[C@@H](C)[C@H](NC(=O)Cn1cc(CNC(=O)[C@@H](NC(=O)OCc2ccccc2)C(C)C)nn1)C(=O)O,107%,102%,105%,100%,107%,101%,109%
Brc1ccc(Nc2nc3ccccc3nc2Nc2ccc(Br)cc2)cc1,-12.6% (active),-60.2% (active),-69.9% (active),1.16% (active),-86.3% (active),-56.5% (active),-55.3% (active)
COc1cc(C2C(C#N)=C(N)OC3=C2C(=O)c2ccccc2C3=O)cc(OC)c1OC (stereo not given),41.4%,-19.7% (active),21.5%,18.9%,19.1%,30.4%,13.1%
COc1ccc(C2Nc3ncnc(N)c3N=C3c4ccccc4C(=O)C32)cc1 (stereo not given),94.3%,96.9%,103%,95.5%,95.7%,104%,110%
Nc1nc(Nc2cccc(F)c2)nc2ccccc12,75.7%,18.6%,35.1%,41.5%,23.1%,-59.9% (active),59.2%
CCOC(=O)C1=C(C)N=c2s/c(=C\c3ccccc3O)c(=O)n2C1c1ccc(OC)c2ccccc12 (stereo not given),60.3%,-76.6% (active),-78.2% (active),-75.4% (active),11.6%,-86.7% (active),8.88% (active)
CCCN1CCN(c2ccc3nc(-c4ccc5nc(-c6cc(OC)ccc6OC)[nH]c5c4)[nH]c3c2)CC1,96.3%,106%,-70.2% (active),-63.3% (active),-57.3% (active),113%,32.3%
COc1ccc2c(c1)C=C1CSCC3=Cc4cc(OC)ccc4OC13O2,30.8%,-40% (active),33.2%,19.7%,9.24% (active),9.67% (active),16.6%
NCCOc1ncccc1/C=C1\c2ccccc2-c2ccc([N+](=O)[O-])cc21,-17.2% (active),-70.5% (active),-50.3% (active),-42% (active),-74.6% (active),-82.2% (active),-51.5% (active)
CCN1C(=O)N(CC)C2C1NN=c1s/c(=C3\C(=O)N(CC(C)(C)C)c4ccccc43)c(=O)n12 (stereo not given),21.7%,-21.3% (active),42.8%,20.2%,7.62% (active),26.7%,17.6%
CC(C)Cn1c2c(c(=S)[nH]c1=O)CCC2,108%,98.9%,93.6%,109%,105%,123%,105%
COc1cc(CNC(=O)c2ccsc2Nc2ccnc(C(F)(F)F)c2)ccc1O,103%,101%,100%,113%,101%,109%,104%
CC(C)(C)c1ccc(C2CC(=O)C3=C(C2)Nc2ccccc2N(C(=O)c2ccccc2Cl)C3c2ccc(F)cc2)cc1 (stereo not given),44.4%,-80.1% (active),2.52% (active),-33.3% (active),7.97% (active),-21.2% (active),9.1% (active)
Cc1ccc(C2CC(c3ccc(Nc4nc(NCCO)nc(Nc5ccc(Cl)cc5)n4)cc3)=NN2c2cc(Cl)cc(Cl)c2)cc1 (stereo not given),95.9%,98.8%,101%,88.2%,103%,111%,103%
CC1(O)COCCCCOc2c(CN)cccc2NC(=O)c2nc(cnc2N)-c2ccc(cc2)S(=O)(=O)C(C)(C)C1 (stereo not given),85.4%,-93.4% (active),-64.2% (active),-79.4% (active),-56.5% (active),-1.91% (active),-72.7% (active)
Cc1ccc(N=NC2C(=O)N(c3ccc(Cl)cc3)N(c3ccc(Cl)cc3)C2=O)cc1,95.2%,103%,96.4%,85.5%,97.2%,109%,90.3%
Cc1ccc(Cc2cnc(NC(=O)CN3C(=O)/C(=C\c4ccccc4)SC3=S)s2)cc1,117%,107%,107%,95.8%,103%,105%,103%
